Seven compounds from PubChem BioAssay (EPA / NIEHS) can be followed below.

Activity calls are given as the source filed them. How the source made its calls: active means hit-call score of the fitted dose curve at least 0.9, where 1 is the maximum; inactive means score below 0.9.

The nature of assay [1]: ATG_E_Box_CIS: Attagene CIS-FACTORIAL HepG2 Assay for human Enhancer Box (E-box) (AID 2282936). The conditions noted are these: HepG2 E-box cis-reporter transcription, actives raise or lower the signal. Put shortly:
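Endogenous transcription factor activity was sensed in human HepG2 liver cells through transfected cis-promoter reporter units. After 24 h of dosing, total RNA was reverse-transcribed and reporter cDNA resolved by capillary electrophoresis.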

Assay [2] can be described thus: ATG_M_61_CIS: Attagene CIS-FACTORIAL HepG2 Assay for M61 Transcription Factor (Internal Marker) (AID 2282937). The conditions noted are these: HepG2 Attagene CIS-FACTORIAL M61 internal marker reporter; actives raise or lower the signal. In a few lines: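 Multiplexed reporter mRNA assay, HepG2 human hepatoma cells, 24 h treatment. Signal: FAM-labelled, HpaI-digested RT-PCR fragments by CE. Fit: bidirectional, baseline DMSO.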

A short description of assay [3]: ATG_EGR_CIS: Attagene CIS-FACTORIAL HepG2 Assay for human Early Growth Response 1 (EGR1) (AID 2282938). The conditions noted are these: HepG2 Attagene CIS-FACTORIAL EGR reporter mRNA; actives raise or lower the signal. Put shortly: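 Multiplexed cis-reporter system in human hepatoma HepG2 cells, transiently transfected. Cells are dosed for 24 h; reporter transcripts are amplified, fluorescently tagged and sized by capillary electrophoresis, with DMSO as negative control.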

Assay [4] in a line: ATG_M_19_CIS: Attagene CIS-FACTORIAL HepG2 Assay for M19 Transcription Factor (Internal Marker) (AID 2282939). The conditions noted are these: HepG2 Attagene CIS-FACTORIAL M19 internal marker reporter; actives raise or lower the signal. Put shortly:
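Transfect HepG2 with MRTU reporter library → dose chemical, 24 h → isolate total RNA, reverse-transcribe with oligo(dT) → PCR, 6-FAM label, HpaI cut (2 h, 37 C) → capillary electrophoresis. Bidirectional fit vs DMSO.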

The nature of assay [5]: ATG_ERE_CIS: Attagene CIS-FACTORIAL HepG2 Assay for Estrogen Response Element (ERE) (AID 2282940). The note with it: HepG2 ERE cis-reporter, Attagene RNA transcript; actives raise or lower the signal. Put shortly: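 Transient MRTU transfection of human HepG2; cis-element promoters; 24 h dosing; total RNA → RT (oligo dT) → PCR → 6-FAM primer extension → HpaI digest → CE fluorescence. Bidirectional fit, DMSO baseline.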

The nature of assay [6]: ATG_Ets_CIS: Attagene CIS-FACTORIAL HepG2 Assay for human Erythroblast Transformation Specific (ETS) (AID 2282941). The note with it: HepG2 ETS cis-reporter transcription, actives raise or lower the signal. In a few lines: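 Multiplexed reporter transcript profiling: HepG2, 24 h treatment, total RNA to cDNA, PCR, 6-FAM labelling, HpaI cut, capillary electrophoresis. Gain- or loss-of-signal fitted against DMSO.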

For assay [7], the target named is Hepatocyte nuclear factor 3-beta (Homo sapiens) (UniProt Q9Y261). Briefly: ATG_FoxA2_CIS: Attagene CIS-FACTORIAL HepG2 Assay for human Forkhead box A2 (FOXA2) (AID 2282942). The conditions noted are these: HepG2 cis-reporter transcription factor activity, 24 h; actives raise or lower the signal. Put shortly: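 Multiplexed cis-element reporter assay in transiently transfected HepG2. Twenty-four hours post-dosing, RNA was reverse-transcribed, amplified, FAM-labelled, HpaI-digested and separated by CE. Activity gain or loss relative to DMSO.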
Hepatocyte nuclear factor 3-beta (Homo sapiens), sequence (Q9Y261 whole entry, looked up): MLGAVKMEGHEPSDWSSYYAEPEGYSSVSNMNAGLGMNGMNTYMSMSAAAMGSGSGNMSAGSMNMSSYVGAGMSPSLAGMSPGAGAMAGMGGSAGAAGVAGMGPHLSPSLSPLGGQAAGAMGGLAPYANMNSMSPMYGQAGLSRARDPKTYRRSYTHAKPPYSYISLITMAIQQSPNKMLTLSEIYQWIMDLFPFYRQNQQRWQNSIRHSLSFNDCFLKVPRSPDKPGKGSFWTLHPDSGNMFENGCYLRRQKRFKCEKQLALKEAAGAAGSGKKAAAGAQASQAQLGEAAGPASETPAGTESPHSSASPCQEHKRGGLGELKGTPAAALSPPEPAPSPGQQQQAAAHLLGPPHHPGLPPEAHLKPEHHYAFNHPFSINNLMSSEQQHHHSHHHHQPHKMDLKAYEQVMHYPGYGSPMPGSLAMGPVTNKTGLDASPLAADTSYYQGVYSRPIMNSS

The nature of assay [8]: ATG_FoxO_CIS: Attagene CIS-FACTORIAL HepG2 Assay for human Forkhead box O (FoxO) (AID 2282943). The note with it: HepG2 Attagene cis-reporter, FoxO element, mRNA; actives raise or lower the signal. In a few lines:
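24 h chemical exposure, HepG2 with transient cis-MRTU transfection. RNA extraction, oligo(dT) RT, reporter-specific PCR, primer-extension labelling, HpaI digestion, CE fragment analysis; bidirectional fit, DMSO baseline.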

The nature of assay [9]: ATG_GATA_CIS: Attagene CIS-FACTORIAL HepG2 Assay for human GATA Binding Protein (AID 2282944). The conditions noted are these: HepG2 GATA cis-element reporter, Attagene multiplex mRNA; actives raise or lower the signal. Put shortly: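 Transient MRTU transfection, HepG2, 24 h compound exposure. Total RNA → oligo(dT) RT → PCR → 6-FAM primer extension → HpaI cut → CE. Bidirectional fit vs DMSO.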

A short description of assay [10]: ATG_GLI_CIS: Attagene CIS-FACTORIAL HepG2 Assay for human Zinc Finger Protein GLI1 (AID 2282945). The conditions noted are these: HepG2, Attagene cis-factorial reporter mRNA, GLI element; actives raise or lower the signal. In a few lines: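 HepG2 cells transiently transfected with cis-promoter multiplexed reporter units report endogenous transcription factor activity. After 24 h chemical exposure, reporter mRNA was quantified by RT-PCR, 6-FAM labelling, HpaI digestion and capillary electrophoresis, with bidirectional fitting against DMSO.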

Assay [11] can be described thus: ATG_GRE_CIS: Attagene CIS-FACTORIAL HepG2 Assay for human Glucocorticoid Response Elements (GRE) (AID 2282947). The conditions noted are these: HepG2 GRE cis-reporter, Attagene multiplex mRNA; actives raise or lower the signal. Put shortly: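 Cells (HepG2) bearing transfected cis-promoter reporter transcription units were treated with chemical for 24 hours. Reporter mRNA was measured via RT-PCR with capillary electrophoresis, and activity was fitted in both directions relative to DMSO.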

Assay [12] can be described thus: ATG_ISRE_CIS: Attagene CIS-FACTORIAL HepG2 Assay for human Interferon Regulatory Factor 1 (IRF1) binding to an Interferon-Stimulated Response Element (ISRE) (AID 2282948). The conditions noted are these: HepG2 ISRE cis-reporter (Attagene), mRNA transcription readout; actives raise or lower the signal. Put shortly: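 Signal reflects induction or loss of ISRE-linked reporter mRNA in transiently transfected HepG2 cells after a 24 h treatment, detected by fluorescent RT-PCR fragments on capillary electrophoresis and normalised to DMSO.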

The nature of assay [13]: ATG_M_32_CIS: Attagene CIS-FACTORIAL HepG2 Assay for M32 Transcription Factor (Internal Marker) (AID 2282949).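 Further: background control marker of the multiplexed CIS panel rather than a real target.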 The conditions noted are these: HepG2 Attagene cis-factorial M32 reporter, mRNA; actives raise or lower the signal. Put shortly: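 HepG2 human liver cells transiently transfected with cis-promoter-driven multiple reporter transcription units, dosed 24 h. Reporter mRNA quantified by RT-PCR, FAM-labelled primer extension, HpaI digest and capillary electrophoresis; bidirectional fit versus DMSO baseline.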

A short description of assay [14]: ATG_M_06_CIS: Attagene CIS-FACTORIAL HepG2 Assay for M06 Transcription Factor (Internal Marker) (AID 2282950). The conditions noted are these: HepG2 Attagene CIS-FACTORIAL M06 internal marker reporter; actives raise or lower the signal. Put shortly: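 Read-out is fluorescence of labelled reporter cDNA fragments resolved by capillary electrophoresis after RT-PCR. Cells: HepG2 carrying transfected cis-promoter reporter units, treated 24 h. Gain or loss of signal fitted relative to DMSO.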

Assay [15] deals with Hypoxia-inducible factor 1-alpha (Homo sapiens) (UniProt Q16665). Briefly: ATG_HIF1a_CIS: Attagene CIS-FACTORIAL HepG2 Assay for human Hypoxia Inducible Factor 1 (HIF1A) (AID 2282951). The note with it: HepG2 Attagene cis-factorial HIF1a reporter transcription; actives raise or lower the signal. In a few lines:
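Cis-element reporter constructs were transiently transfected into HepG2 cells, which were treated for 24 h; reporter RNA was reverse-transcribed, amplified, labelled and resolved by capillary electrophoresis.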

For assay [16], the target named is Hepatocyte nuclear factor 6 (Homo sapiens) (UniProt Q9UBC0). The experiment in a line: ATG_HNF6_CIS: Attagene CIS-FACTORIAL HepG2 Assay for human Hepatocyte Nuclear Factor 6 (HNF6) (AID 2282952). The note with it: HepG2 Attagene cis-factorial HNF6 reporter transcription; actives raise or lower the signal. Put shortly: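 First, HepG2 cells were transfected with the multiplexed cis reporter library and dosed with chemical for 24 h. Next, RNA was reverse-transcribed, PCR-amplified and fluorescently labelled. Finally, HpaI-digested fragments were read by capillary electrophoresis.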
Hepatocyte nuclear factor 6 (Homo sapiens), sequence (Q9UBC0 whole entry, looked up, the tested form may be a part): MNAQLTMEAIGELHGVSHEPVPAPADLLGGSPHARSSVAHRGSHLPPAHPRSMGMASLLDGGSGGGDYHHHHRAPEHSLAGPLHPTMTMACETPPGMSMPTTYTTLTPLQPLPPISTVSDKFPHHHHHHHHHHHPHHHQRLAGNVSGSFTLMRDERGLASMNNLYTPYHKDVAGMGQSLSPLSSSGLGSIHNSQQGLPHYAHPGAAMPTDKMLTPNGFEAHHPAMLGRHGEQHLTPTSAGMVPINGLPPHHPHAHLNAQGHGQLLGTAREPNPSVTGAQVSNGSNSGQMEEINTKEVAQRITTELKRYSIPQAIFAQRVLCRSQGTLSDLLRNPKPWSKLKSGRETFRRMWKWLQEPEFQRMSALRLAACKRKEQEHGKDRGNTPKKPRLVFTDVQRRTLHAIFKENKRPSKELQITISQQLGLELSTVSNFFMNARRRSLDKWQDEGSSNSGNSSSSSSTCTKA

Assay [17] has as its target Heat shock factor protein 1 (Homo sapiens) (UniProt Q00613). The experiment in a line: ATG_HSE_CIS: Attagene CIS-FACTORIAL HepG2 Assay for human Heat Shock Transcription Factor 1 (HSE) (AID 2282953). The conditions noted are these: HepG2 HSE cis-reporter, Attagene RNA transcription; actives raise or lower the signal. In a few lines: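 HepG2, transient MRTU transfection, cis-promoter reporters (endogenous TF activity). 24 h compound. RNA → oligo(dT) RT → PCR → 6-FAM primer extension → HpaI cut → CE. Bidirectional fit vs DMSO.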

The nature of assay [18]: ATG_MRE_CIS: Attagene CIS-FACTORIAL HepG2 Assay for human Metal Responsive Element (MRE) (AID 2282954). The note with it: HepG2 MRE cis-reporter transcription, Attagene multiplex; actives raise or lower the signal. In a few lines:
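Cells were transfected with cis-promoter reporter transcription units, then dosed for 24 h. RNA was reverse-transcribed, amplified, fluorescently labelled and resolved by capillary electrophoresis, and activity was fitted in both directions relative to DMSO.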

Assay [19] can be described thus: ATG_PBREM_CIS: Attagene CIS-FACTORIAL HepG2 Assay for human Phenobarbital-responsive Enhancer Module (PBREM) (AID 2282955). The note with it: HepG2 PBREM cis-reporter, Attagene multiplexed transcription; actives raise or lower the signal. In a few lines:
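Multiplexed cis-reporter readout in human hepatoma HepG2 cells; PBREM-regulated transcript quantified after 24 h exposure by fluorescent RT-PCR fragment analysis. Signal changes up or down fitted relative to DMSO.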

Heat shock factor protein 1 (Homo sapiens), sequence (Q00613 whole entry, looked up): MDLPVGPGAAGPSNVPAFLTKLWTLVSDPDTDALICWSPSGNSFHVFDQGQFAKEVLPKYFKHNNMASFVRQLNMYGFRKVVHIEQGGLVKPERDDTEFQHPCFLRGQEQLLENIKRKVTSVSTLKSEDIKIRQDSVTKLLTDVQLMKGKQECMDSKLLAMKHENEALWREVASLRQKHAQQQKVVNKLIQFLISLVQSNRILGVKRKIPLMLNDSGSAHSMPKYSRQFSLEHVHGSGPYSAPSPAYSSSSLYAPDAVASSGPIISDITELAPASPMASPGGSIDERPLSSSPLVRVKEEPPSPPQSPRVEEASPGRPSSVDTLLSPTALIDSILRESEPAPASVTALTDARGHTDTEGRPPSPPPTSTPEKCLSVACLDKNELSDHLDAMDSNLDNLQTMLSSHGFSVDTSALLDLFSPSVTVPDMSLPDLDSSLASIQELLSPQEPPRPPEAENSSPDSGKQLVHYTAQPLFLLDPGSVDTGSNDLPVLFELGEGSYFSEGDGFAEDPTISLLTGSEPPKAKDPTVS
Hypoxia-inducible factor 1-alpha (Homo sapiens), sequence (Q16665 whole entry, looked up): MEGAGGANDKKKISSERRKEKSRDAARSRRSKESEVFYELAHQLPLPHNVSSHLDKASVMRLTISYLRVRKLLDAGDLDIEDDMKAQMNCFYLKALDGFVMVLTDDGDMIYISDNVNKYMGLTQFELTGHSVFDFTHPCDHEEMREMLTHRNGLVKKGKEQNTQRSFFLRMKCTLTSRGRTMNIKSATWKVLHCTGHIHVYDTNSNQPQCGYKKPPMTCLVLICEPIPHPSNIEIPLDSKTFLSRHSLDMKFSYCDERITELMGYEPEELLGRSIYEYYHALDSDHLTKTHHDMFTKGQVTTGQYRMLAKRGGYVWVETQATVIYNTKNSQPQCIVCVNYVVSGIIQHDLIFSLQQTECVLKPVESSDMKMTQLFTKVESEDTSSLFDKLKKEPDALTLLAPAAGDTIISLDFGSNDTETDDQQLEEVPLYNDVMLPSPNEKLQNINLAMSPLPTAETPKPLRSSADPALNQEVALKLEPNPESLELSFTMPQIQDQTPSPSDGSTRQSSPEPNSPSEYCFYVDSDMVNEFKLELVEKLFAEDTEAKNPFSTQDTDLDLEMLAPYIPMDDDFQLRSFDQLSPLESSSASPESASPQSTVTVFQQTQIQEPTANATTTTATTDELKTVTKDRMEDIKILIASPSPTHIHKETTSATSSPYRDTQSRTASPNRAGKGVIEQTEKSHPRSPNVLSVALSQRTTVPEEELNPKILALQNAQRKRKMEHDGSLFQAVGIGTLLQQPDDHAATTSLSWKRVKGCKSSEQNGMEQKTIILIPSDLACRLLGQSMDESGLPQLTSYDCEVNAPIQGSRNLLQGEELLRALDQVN

With `O=C1CCC(=O)N1Cl`, the result in assay [1], in assay [2], in assay [3], in assay [4], in [5] and in [6] was inactive. The compound was called inactive in [7], in assay [8], in [9], in assay [10], in [11] and in assay [12]. Moreover, the compound was called inactive in assay [13], in assay [14], in [15], in [16], in [17] and in assay [18]. Besides, in [19], the result was inactive.

As to `CC1(C)[C@H]2CC[C@]1(C)C(=O)C2`, the outcome in assay [1], in [2], in [3], in assay [4], in assay [5] and in assay [6] was inactive. For the same compound, the result in assay [7], in assay [8], in [9], in [10], in assay [11] and in assay [12] was inactive. Further, the call in assay [13], in assay [15], in assay [16], in assay [17], in assay [18] and in [19] was inactive.

For orientation: AC50 means the concentration at which the activity in the assay is half-maximal. On to `CCOC(=O)N1CCC(=C2c3ccc(Cl)cc3CCc3cccnc32)CC1`, for which the outcome in assay [1], in assay [2], in assay [4], in assay [5], in assay [6] and in [7] was inactive. The result in assay [8], in assay [9], in assay [10], in assay [11], in assay [13] and in assay [14] was inactive. The outcome in [16] and in assay [17] was inactive. Moreover, the AC50 in [3] is 6.7 µM (active); in assay [12], 7.19 µM (active); in [15] it was 7.91 µM (active); in assay [18] it was 10.7 µM (active); in [19], 0.933 µM (active).

Consider `CCCc1ccc(OC)cc1`, for which the result in assay [1], in assay [2], in assay [3], in [4], in assay [5] and in assay [6] was inactive. Further, the outcome in assay [7], in assay [8], in assay [9], in assay [10], in [11] and in assay [12] was inactive. Besides, the outcome in assay [13], in assay [15], in assay [16], in assay [17] and in assay [18] was inactive.

In the case of `CC=CC(=O)N(CC)c1ccccc1C`, the result in assay [1], in assay [2], in assay [3], in assay [4], in [5] and in [6] was inactive. Besides, the outcome in [7], in [8], in [9], in assay [10], in assay [11] and in assay [12] was inactive. Moreover, the compound was called inactive in assay [13], in assay [14], in assay [16], in assay [17], in [18] and in assay [19].

For `O=C(c1ccccc1)C1CCC1`, the outcome in [1], in assay [2], in assay [3], in assay [4], in assay [5] and in [6] was inactive. Further, the outcome in [7], in assay [8], in assay [9], in assay [10], in assay [11] and in assay [12] was inactive. The compound was called inactive in assay [13], in assay [14], in assay [15], in assay [16], in assay [18] and in [19].

Consider `OC1CCCCCCCCCCC1`, for which the outcome in assay [1], in assay [2], in assay [3], in [4], in assay [6] and in [7] was inactive. Further, the compound was called inactive in assay [8], in [9], in assay [10], in assay [11], in assay [12] and in assay [13]. The compound was classed as inactive in assay [14], in assay [15], in assay [16], in [17] and in assay [19]. For the same compound, the values for the AC50 in assay [5] and in assay [18] were 26.4 µM (active) and 100 µM (active), respectively.
